Assay results published in PubChem BioAssay (NCATS).
Inconclusive results are not listed. Entries that show only a call come without a potency. Activity calls are given as the source filed them. The call rests on the fitted dose curve; in most records, active means well fitted inhibition curve with a large enough effect; inconclusive means small, poorly fitted or top-dose-only effect; inactive means flat fitted curve, though single readings scatter. Square brackets hold non-standard residues; d marks the D form. Peptide text beside a SMILES is read from it. PhLac = O=C(O)[CH](O)Cc1ccccc1; NMeV = CN[CH](C(=O)O)C(C)C

test system: CRL-7250; test: qHTS assay to identify novel small-molecules to repurpose for Merkel cell carcinoma treatment (AID 1296009); conditions: MCC and control cell lines, CellTiter-Glo viability, 72 h; series mostly up to 92 µM; further: nearly all actives have a fitted effect of over 60% in size
Summary of the method: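 72 hr, 37 degree celsius; NPC 8-pt / MIPE 11-pt dose response; compound pinned in DMSO; CellTiter-Glo, 10 min RT, luminescence; normalized to no-cell and DMSO controls.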

| SMILES | Potency | outcome |
| --- | --- | --- |
| CC1(C)CCC[C@@]2(C)[C@H]1[C@H](O)C=C1COC(=O)[C@@]12O | inactive |  |
| Cc1[nH]cnc1C1CCN(c2nc3cccc4c3n2CCC4=O)CC1 | inactive |  |
| O=C1CC(c2ccc([N+](=O)[O-])cc2)=NN1c1ccccc1 | inactive |  |
| CC1=C2C(=O)C=C(CO)C2[C@H]2OC(=O)[C@H](C)[C@@H]2[C@@H](OC(=O)Cc2ccc(O)cc2)C1 (stereo not given in full) | inactive |  |
| Nc1nc2c(cnn2CCCc2ccc(O)cc2)c2nc(-c3ccco3)nn12 | inactive |  |
| CC(=O)C=C=C1C(C)(C)CC(O[C@@H]2O[C@H](CO)[C@@H](O)[C@H](O)[C@H]2O)CC1(C)O (stereo not given in full) | inactive |  |
| CC(C)(C)OC(=O)c1ncn2c1C(C)(C)Nc1ccccc1-2 | inactive |  |
| O=C(Nc1ccccc1C(=O)NC1CCCCNC1=O)c1cc2ccccc2s1 (stereo not given) | inactive |  |
| CC/C=C\[C@H](O)[C@H](O)C1=C(C)C(=O)[C@]2(O1)C(=O)N[C@@](O)(C(=O)c1ccccc1)[C@@H]2O | inactive |  |
| FC(F)(F)c1cc(C(F)(F)F)c2ccc3nc(-c4nnco4)cn3c2n1 | inactive |  |
| C=C1C(=O)O[C@@H]2C[C@H](C)[C@@]3(O)C=C(C(C)=O)[C@]4(CC3C[C@H]12)C(=O)O[C@H]1C[C@@H](C)C(CCC(C)=O)=CC[C@H]14 (stereo not given in full) | inactive |  |
| NC(N)=NCCC[C@H](NC(=O)c1sccc1NS(=O)(=O)c1cccc2nsnc12)C(=O)O | inactive |  |
| C=C1CC2C3(C)C(O)CC(=O)C(C)(C)C3C(OC(C)=O)C(OC(C)=O)C2(C)C2C(=O)OC(C)(C(=O)OC)C(=O)C12C (stereo not given) | inactive |  |
| O=C(/C=C/c1ccc(O)cc1)OC[C@H]1O[C@@H](O/C(=C\c2ccccc2)C(=O)O)[C@H](O)[C@@H](O)[C@@H]1O | inactive |  |
| CC1=C[C@@H]2[C@H]3[C@@H]4O[C@@](C)(CC[C@H]4O)[C@H]3CC(=O)[C@]23C(=O)N[C@@H](CC(C)C)[C@@H]3[C@@H]1C | inactive |  |
| C/C=C/C=C/C(O)=C1/C(=O)[C@]2(C)C(=O)[C@@](C)(O)[C@H]1[C@H]([C@@]1(C)OC(=O)C(C)=C1O)[C@H]2C(=O)CC/C=C/C | inactive |  |
| CC(=O)O[C@@H]1C(=O)C(C)=C(CCC(C)CC(=O)O)[C@@]2(C)CCCC(C)(C)C12 (stereo not given in full) | inactive |  |
| OC[C@H]1O[C@@H](Oc2ccccc2)[C@H](O)[C@@H](O)[C@@H]1O | inactive |  |
| C=CC(C)(O)CC/C=C(\C)C1CC=C(C)C(=O)O1 (stereo not given) | inactive |  |
| C/C=C(\C)C1C(C)=CC2CCC(OS(=O)(=O)O)C(C)C2C1/C=C/C=C/C(=O)O (stereo not given) | inactive |  |

| SMILES | Potency | outcome |
| --- | --- | --- |
| CC1(C)CC[C@]2(C(=O)O)[C@H](O)C[C@]3(C)C(=CCC4[C@@]5(C)CC[C@H](O[C@@H]6O[C@H](CO[C@@H]7OC[C@H](O)[C@H](O)[C@H]7O[C@@H]7OC[C@H](O)[C@H](O)[C@H]7O)[C@@H](O)[C@H](O)[C@H]6O)C(C)(C)C5CC[C@]43C)[C@@H]2C1 (stereo not given in full) |  | inactive [at 9.27 µM] |
| Cc1cc(-c2nncc3c(C(C)(C)C)c(OCc4ncnn4C)nn23)no1 | inactive |  |
| CC(C)OC(=O)N1CCC(Oc2ncnc3c2cnn3-c2ccc(S(C)(=O)=O)cc2F)CC1 | inactive |  |
| COc1cccc(OC)c1-c1cc(C(=O)N[C@@H](CC(C)C)C(=O)O)nn1-c1ccnc2cc(Cl)ccc12 | inactive |  |
| C[C@H](NCc1ccc(OCc2ccccc2F)cc1)C(N)=O | inactive |  |
| C=C(C(=O)OC)[C@]12O[C@@](C)(CC[C@@]3(O)/C(=C\C)C(=O)O[C@]3(C)C[C@@H]1OC(=O)C(CO)CN1CCCC1C(=O)O)CC2=O (stereo not given in full) | inactive |  |
| CC1(C)CC[C@]2(C(=O)O)CC[C@]3(C)C(=CCC4[C@@]5(C)C[C@@H](O)[C@H](O)[C@@](C)(CO)C5CC[C@]43C)C2C1 (stereo not given in full) | inactive |  |
| CCN[C@@H]1C[C@H](N)[C@@H](O[C@H]2OC(CN)=CC[C@H]2N)[C@H](O)[C@H]1O[C@H]1OC[C@](C)(O)[C@H](NC)[C@H]1O | inactive |  |
| C=CC1(C)CC(OC(=O)C(=C)C(O)COC(C)=O)C(C(=C)C(=O)OC)C(O)C1C(=C)CO (stereo not given) | inactive |  |
| COc1cc(O)cc(C)c1C(=O)O[C@H]1[C@@H](OC(C)=O)[C@H](n2ccc(=O)[nH]c2=O)O[C@@H]1CO | inactive |  |
| Cc1c(NC(=O)N2CCOCC2)ccc2c1c1ccccc1n2C(C)C | inactive |  |
| CCC(CC)C(=O)Nc1sc2c(c1C#N)CCC(C(C)(C)CC)C2 (stereo not given) | inactive |  |
| O=C(Nc1ccc(-c2ccc(Cl)c(Cl)c2)cc1)C1=C(O)c2ccccc2S(=O)(=O)N1 | inactive |  |
| Cc1ncc([N+](=O)[O-])n1CC(O)CN1CCOCC1 (stereo not given) | inactive |  |
| N#CCc1ccc(O)cc1O[C@@H]1O[C@H](CO)[C@@H](O)[C@H](O)[C@H]1O | inactive |  |
| CC(=O)c1[nH]cc(CCC(=O)O)c1CC(=O)O | inactive |  |
| CC(C)C(C(=O)N1CCCC1C(=O)O)N(C)C(=O)C(O)Cc1ccccc1 (stereo not given) (H-[PhLac]-[NMeV]-Pro-OH; configuration not given here) | inactive |  |
| CC1(C)CC[C@]2(C(=O)O)CC[C@]3(C)C(=CCC4[C@@]5(C)C[C@H](O)[C@H](O[C@@H]6OC[C@H](O)[C@H](O)[C@H]6O)[C@@](C)(CO)C5CC[C@]43C)[C@@H]2C1 (stereo not given in full) | inactive |  |
| CC/C=C\C(O)C(O)C1=C(C)C(=O)C2(O1)C(=O)NC(OC)(C(=O)c1ccccc1)C2O (stereo not given) | inactive |  |
| Cc1ccc([C@@H]2CC=C(C(=O)O)[C@H](c3ccc(C(C)(C)C)cc3)N2S(=O)(=O)c2ccc(C)cc2)cc1 | inactive |  |
